Screening data as filed in PubChem BioAssay.
GDH-TPI counter = GDH-TPI coupling enzyme inhibitors, primary screen, artefact control for M. tuberculosis FBA inhibitor project, biochemical, absorbance, full deck; inhibition, % at 4.8 µM; 360,000 tested, 1.2% active; GDH-TPI coupled enzyme counterscreen, NADH absorbance; in the data active = inhibition above about 30%;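 note: 0% = DMSO wells and 100% = wells lacking the enzyme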
Mtb BioA inh = M. tuberculosis BioA enzyme inhibitors, primary screen, biochemical, plate reader, single point, HTS; 7,8-diaminopelargonic acid synthase BioA (Mycobacterium tuberculosis); purified M. tuberculosis BioA enzyme; inhibition, % at 9.99 µM; 360,000 tested, 0.096% active; AID 602481, 2012; in the data active = inhibition above about 40%; inconclusive = no clear call, values can overlap the other calls
FadD28 FP inh = inhibitors of FadD28 bisubstrate probe binding, primary screen, biochemical, fluorescence polarization, single point; inhibition, % at 12.5 µM; 360,000 tested, 0.22% active; Mycobacterium tuberculosis FadD28 fatty-acid-AMP ligase; AID 588549, 2011; in the data active = inhibition above about 8.5%, passing the limit was not always enough; inconclusive = no clear call, values can overlap the other calls
Mtb hypoxia inh = PubChem AID 1159583 | fluorescence inhibition, % (concentration not given with the values) | 300,000 tested, 0.1% active | M. tuberculosis hypoxia-regulated fluorescent reporter, fluorescence; in the data active = fluorescence inhibition mostly above about 23%, no sharp cut-off; inactive = mostly below about 17%
FBA Mtb inh = Mtb FBA enzyme inhibitors, primary screen, biochemical, fluorescence, strain H37Rv. Fructose-bisphosphate aldolase (Mycobacterium tuberculosis (strain ATCC 25618 / H37Rv)), …. purified M. tuberculosis FBA, fluorescence read-out. inhibition, % at 1 µM. 360,000 tested, 2.3% active; in the data active = inhibition above about 27%;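 note: 0% = vehicle and 100% = reference inhibitor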
Target sequence (P9WQA3 whole entry, looked up): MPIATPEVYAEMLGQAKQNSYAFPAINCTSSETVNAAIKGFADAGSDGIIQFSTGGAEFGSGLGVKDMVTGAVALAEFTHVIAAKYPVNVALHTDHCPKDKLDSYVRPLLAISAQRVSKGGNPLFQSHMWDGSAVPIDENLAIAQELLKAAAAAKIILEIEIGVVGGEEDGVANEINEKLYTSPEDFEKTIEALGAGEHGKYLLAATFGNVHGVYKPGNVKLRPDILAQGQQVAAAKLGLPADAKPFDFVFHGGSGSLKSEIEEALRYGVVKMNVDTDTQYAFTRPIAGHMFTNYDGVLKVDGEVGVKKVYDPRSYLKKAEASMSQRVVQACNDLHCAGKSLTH
Starred values were filed as active, the others as inactive; ? = inconclusive; · = no result shown; + = active, no number. Rows were chosen to be rich in hits. Some 2.9% of all compounds tested hit in one or more screens of this group.

SMILES | GDH-TPI counter | Mtb BioA inh | FadD28 FP inh | Mtb hypoxia inh | FBA Mtb inh
Cn1c(C(=O)NCCC2=CCCCC2)cc2c(=O)n3ccccc3nc21 | 4.1 | -1.6 | -0.3 | 10.3 | 113.6*
CC(C)NC(=O)Nc1ccc2c(c1)CC(=O)N([C@H](C)CO)C[C@H](C)[C@@H](CN(C)S(C)(=O)=O)O2 | · | -0.3 | · | · | ·
COc1cc(C#Cc2c(C=O)n(C)c3ccccc23)cc(OC)c1 | 15.1 | -0.8 | -0.8 | · | 6.4
Oc1ccccc1/C=N/Nc1nc2ccccc2o1 | 50.6* | -0.9 | 0.0 | · | 8.5
Cc1ccccc1S(=O)(=O)N1C[C@@H](O)COC[C@H]2O[C@H](CC(=O)N3CCN(C)CC3)CC[C@@H]21 | · | 2.2 | · | · | ·
CC(=O)Oc1ccc(/C=N\NC(=O)c2cc3c(ccc4ccccc43)o2)cc1 | 10.5 | -0.7 | -2.3 | · | 4.9
N#Cc1cc2cc3c(cc2nc1N1CCOCC1)OCO3 | 0.6 | -2.8 | -3.6 | · | 111.9*
COC(=O)c1ccc2c(c1)NC1=C(C(=O)CC(C)(C)C1)C(c1ccncc1)N2 (stereo not drawn) | 31.3* | 10.3 | -4.5 | -1.2 | -0.2
COCCNc1c2c(c(C#N)c3nc4ccccc4n13)CCCC2 | 10.6 | · | 0.2 | 8.2 | 11.2
CC1(C)CC(=O)C(C=NCc2ccc3c(c2)OCO3)=C(O)C1 | -3.4 | -1.1 | -2.3 | 13.1 | -4.2
CC(C)(Cc1ccccc1)[N+]([O-])=Cc1ccccc1 | · | · | · | 16.6 | ·
C[C@H](CO)N1C[C@H](C)[C@H](CN(C)S(=O)(=O)c2ccc(Cl)cc2)Oc2c(NS(=O)(=O)c3ccccc3)cccc2C1=O | · | 16.1 | · | · | ·
COc1cccc(C2NC(=S)NC3=C2CCc2ccccc23)c1 (stereo not drawn) | 9.3 | · | 0.3 | 7.6 | 1.4
O=C(O)c1ccc(N/N=C/C(Br)=C/c2ccccc2)cc1 | 65.8* | 0.4 | ? | · | 0.5
CSc1nnc(-c2ccccc2N=Cc2c(C)[nH]n(-c3ccc4ccccc4c3)c2=O)c(=O)[nH]1 | 23.7 | · | -4.3 | · | -1.6
O=C(O)c1cc(NN=Nc2ccc(Br)cc2)cc([N+](=O)[O-])c1 | 31.0* | · | ? | · | -0.6
OCCC1CC(O)C(O)[C@@]2(CCc3ccccc3CO2)O1 (stereo partly drawn) | · | · | · | 3.5 | ·
Oc1ccc(C[C@H]2CNC(=S)N2CC2CCCN2C[C@H](Cc2ccccc2)N2C[C@H](Cc3ccc(O)cc3)N(CCc3ccccc3)C2=S)cc1 (stereo partly drawn) | 34.0* | -1.8 | -1.4 | · | 1.4
CCOC(=O)CCc1c(C)c2ccc(OCc3ccc([N+](=O)[O-])cc3)cc2oc1=O | 1.6 | -2.1 | -0.2 | 1.9 | 7.5
CC(=O)c1cccc(NC(=O)CCCOc2ccc(C)cc2)c1 | 3.0 | 1.9 | -2.7 | + | 0.7
CC(C)NC(=O)Nc1cccc2c1O[C@H](CN(C)S(=O)(=O)c1ccccc1)[C@H](C)CN([C@@H](C)CO)C2=O | · | 4.6 | · | · | ·
C=CCn1c(N)c(C(=O)Nc2ccc(C)c(C)c2)c2nc3ccccc3nc21 | 22.4 | 0.3 | 1.8 | 7.2 | -0.1
C=CCSc1nnc(-c2cccc3ccccc23)o1 | 14.2 | -1.9 | -0.3 | -2.9 | 2.3
CC(=NNc1ccc(Cl)c(C(=O)O)c1)c1ccc2c(c1)OCO2 | · | · | · | 10.7 | ·
Cc1oc2c(c(C)cc3oc(=O)c(CC(=O)NCCCN4CCCC4=O)c(C)c32)c1C | 11.8 | 0.8 | -2.2 | · | 18.8
SMILES | GDH-TPI counter | Mtb BioA inh | FadD28 FP inh | Mtb hypoxia inh | FBA Mtb inh
CN1CCN(Cc2c(O)ccc3cc(-c4ccccn4)c(=O)oc23)CC1 | 10.8 | 0.5 | 0.4 | 4.4 | +
CCOC(=O)c1[nH]c2ccc(OC)cc2c1NC(=S)N1CCN(c2ccccc2)CC1 | 6.5 | · | -1.5 | · | 23.9
Cc1c(C)c2ccc(OCc3ccc(C(=O)O)o3)c(C)c2oc1=O | 26.0 | 2.6 | -7.3 | -5.1 | 130.8*
CC(C)C(=O)Nc1ccc(-c2nc3ncccc3o2)cc1 | 40.6* | 0.1 | -1.3 | 3.8 | +
CC(=O)N(C)C[C@H]1Oc2cc(-c3cccc(F)c3)ccc2S(=O)(=O)N([C@H](C)CO)C[C@@H]1C | · | 1.1 | · | · | ·
CCCNC(=O)C12CCC(C)(c3nc4cc(C)c(C)cc4nc31)C2(C)C (stereo not drawn) | 54.9* | -2.2 | -1.2 | 15.3 | 1.8
O=C1CC(c2ccccc2)CC(O)=C1C=NCC1CCCO1 (stereo not drawn) | 10.6 | -0.3 | -0.4 | 3.1 | 0.7
Cc1ccc2[nH]c(-c3cccc(F)c3)cc(=O)c2c1 | 15.1 | 1.1 | -1.2 | 4.5 | 11.0
CO[C@H]1CN(C)C(=O)c2cc(NS(C)(=O)=O)ccc2OC[C@H](C)N(C)C[C@H]1C | · | -4.8 | · | · | ·
NC(=NOC(=O)c1ccc(F)cc1)c1cccc([N+](=O)[O-])c1 | · | · | · | 10.2 | ·
COc1ccccc1C=NN1CCN(Cc2ccccc2Cl)CC1 | · | · | · | 10.9 | ·
Cn1cccc1/C=N/NC(=O)c1ccncc1 | 35.4* | 0.1 | -0.2 | · | 1.1
COc1ccc(-c2cc(C(=O)N3CC(C)CC(C)C3)c3ccccc3n2)cc1 (stereo not drawn) | 13.4 | -0.5 | -1.5 | 2.2 | 50.4*
C(=N\Nc1ncnc2sc3c(c12)CCC3)/c1cccs1 | 33.3* | -1.5 | 0.4 | · | 3.0
Cc1c(C)c2ccc(O)c(CN3CCCC3)c2oc1=O | 12.4 | -1.2 | -1.8 | -1.8 | +
C[C@H](CO)N1C[C@H](C)[C@H](CN(C)C(=O)[C@H]2CCCN2C)OCc2ccccc2-c2c(n(C)c3ccccc23)C1=O | · | 0.4 | · | · | ·
CC(C)(O)c1ccccc1CC[C@@H](SCC1(CC(=O)O)CC1)c1cccc(/C=C/c2ccc3ccc(Cl)cc3n2)c1 | 31.4* | -8.0 | -1.4 | · | 5.9
N#Cc1c(N)n(CCNC(=O)c2cccs2)c2nc3ccccc3nc12 | 8.8 | -0.3 | -0.4 | 14.0 | +
COc1ccc(/C=N/NC(=O)CSCc2ccc([N+](=O)[O-])cc2)cc1OC | 40.7* | -0.7 | -1.4 | · | -0.1
Cc1ccc(NC(=O)CN2C(=O)N/C(=C/c3cc(C)n(-c4ccc(C(=O)O)cc4)c3C)C2=O)cc1 | 9.9 | · | 52.5* | 3.2 | 6.8
CCCN(C)C[C@H]1OCCCC[C@@H](C)Oc2ccc(NC(=O)NC(C)C)cc2C(=O)N([C@H](C)CO)C[C@@H]1C | · | 0.5 | · | · | ·
COc1ccc(/C=N/NC(=S)Nc2cc(S(=O)(=O)N3CCOCC3)ccc2N2CCOCC2)cc1O | 42.1* | · | -6.3 | · | -0.2
CCCc1cc(=O)oc2c3c(cc(OCC(=O)N[C@@H](CSC)C(=O)O)c12)OC(C)(C)CC3 | 20.0 | -0.5 | -1.4 | 7.9 | +
CN(C(=O)COC(=O)c1ccccc1NCc1ccco1)c1c(N)n(Cc2ccccc2)c(=O)[nH]c1=O | 2.1 | · | -1.4 | 9.1 | 114.7*
Cc1cc(C)c(OCCCNCc2ccccc2)c(Br)c1 | 19.6 | -6.7 | -1.6 | -0.6 | -0.6
CO[C@@H]1CN(C)C(=O)c2cc(NC(=O)Nc3ccccc3F)ccc2OC[C@H](C)N(C)C[C@H]1C | · | -2.4 | · | · | ·
C[C@H]1CN([C@@H](C)CO)C(=O)c2cc(C#Cc3cccc(F)c3)cnc2O[C@@H]1CN(C)C(=O)C1CC1 | · | -0.4 | · | · | ·
COCC(=O)Nc1ccc2c(c1)C(=O)N(C)C[C@H](OC)[C@@H](C)CN(CC1CC1)[C@H](C)CO2 | · | 1.4 | · | · | ·
